# Reference: ChEMBL document CHEMBL4513216, “Probing the Open Global Health Chemical Diversity Library for Multistage-Active Starting Points for Next-Generation Antimalarials” (ACS Infect Dis, 2020)
# The campaign covered roughly 69,000 compounds. About 8,600 (12%) showed an effect of 50% or more. This is one part of a sample in which strong results are shown more often than they occur.
# System: Plasmodium berghei
# Assay: Screen against P. berghei liver stage (PbLuc), transformed with Luciferase, at 10uM
# Assay type: functional, HepG2
# Conditions: tested at 10 uM
row,Structure (SMILES),INHIBITION
1,CC(C)C(C)NC(=O)Nc1ccc(CS(=O)(=O)C(C)C)cc1 (stereo not given),-4.68%
2,CC(c1ccncc1)N(CCN(C)C)C(=O)Nc1ccc(Cl)c(Cl)c1 (stereo not given),-32.1%
3,CCn1cnnc1CNC(=O)NC(c1cccs1)C1CCCC1 (stereo not given),-9.76%
4,Cc1cc(C(=O)N2CCCC(c3cc(=O)nc4n3CCC4)C2)on1 (stereo not given),20.6%
5,O=C(C1CCCC1)N1C[C@@H]2CCN(c3cccnc3)C[C@@H]2C1,54.4%
6,O=C(NCc1ccco1)[C@H]1C[C@@H]2CCN(c3ncccn3)C[C@H]2O1,9.51%
7,O=C(NCCN1CCCCCC1)c1coc(COc2ccc(F)cc2)n1,7.15%
8,NC(=O)c1cn[nH]c1C1CCCN1C(=O)c1ccccc1 (stereo not given),6.26%
9,Cc1noc(NC(=O)c2ccc(F)cc2)n1,25.1%
10,Cc1ccnc(OC[C@]23COC[C@H]2CN(C(=O)c2ccnn2C)C3)n1,43.1%
11,O=C(Nc1cccc(CNCc2csc(Br)c2)c1)C1CC1,70.7%
12,CCN1CCN(C(=O)C2CC(=O)N(c3cnn(C(C)C)c3)C2)CC1 (stereo not given),23.1%
13,COc1cc(Cl)ccc1C(=O)N1CCCC(n2nc(C)nc2C)C1 (stereo not given),19.4%
14,O=C1CCC2(CCCN(Cc3nnc(C4CC4)o3)C2)CN1CCO (stereo not given),34.4%
15,CC(C)OCC(=O)Nc1ccc(Oc2ccc3c(c2)OCO3)nc1,29.9%
16,O=C1NC2(CCN(CC3CC3)CC2)CC1c1ccccc1 (stereo not given),52.6%
17,CC(=O)Nc1ccc(-n2ccc3nc(N4CCCC4)ncc3c2=O)cc1,80.5%
18,CNC(=O)c1ccc(C2CN(C(=O)c3scnc3C)CCO2)nc1 (stereo not given),-5.71%
19,Cc1ccc(S(=O)(=O)N2C[C@H]3C[C@H](NC(=O)c4ccnn4C)[C@H]3C2)cc1,77.9%
20,CN1C[C@H]2CC[C@@H](C1)N(Cc1ccccc1OCCN1CCOCC1)C2,-154%
21,COCC(=O)N1CCOC2(CCCN(c3cnccn3)C2)C1 (stereo not given),52.3%
22,Cc1nn(C)c(C)c1C1CCCN1C(=O)c1cc(C(N)=O)cs1 (stereo not given),-11.2%

row,Structure (SMILES),INHIBITION
1,CN(C)CCN(Cc1ccc(Cl)cc1)C(=O)c1cc[nH]n1,10%
2,Cc1ncc2c(n1)CCN(CCCc1nc3ccccc3o1)C2,-65.2%
3,CCOc1ccccc1C(=O)Nn1c(C)cc(C)cc1=O,44.1%
4,O=C(c1ccccn1)N(CCO)Cc1cc(Br)ccc1F,-0.759%
5,CN(CCC(O)c1ccccc1)Cc1ccccc1C#N (stereo not given),41.1%
6,Fc1cnc(N2CCC3(CC2)CC(OCc2cccnc2)CO3)nc1 (stereo not given),30.5%
7,Cc1cc(C)nc(C2CCCN2S(=O)(=O)N2CCOCC2)n1 (stereo not given),43.4%
8,CCC(=O)N1CCN(C(=O)Cn2cccn2)CC1,27.45%
9,CCC(=O)Nc1cccc(OCC(=O)N(C)Cc2nc(C)c[nH]2)c1,3.82%
10,COc1cccc(CN(C)C(=O)CCC(=O)c2ccccc2)c1OC,-16.9%
11,Cc1ccc(CC(=O)N2CC[C@@H]3NC(=O)CC[C@@H]32)cc1,58.5%
12,CC(=O)N1CCCCC[C@@H]2[C@@H]1[C@H](c1cccc(F)c1)CN2C(=O)C1CC1,35.85%
13,Cn1c(CN2CCOCC2)nnc1C1CCN(C(=O)C2CCCC2)CC1,50.1%
14,CC1CN(C)CCN1Cc1cccc(C(=O)N(C)C)c1 (stereo not given),-32%
15,COCCN1C(=O)CCC12CCC(NCc1cccnc1OC)CC2 (stereo not given),34.6%
16,Cn1cnc2c1CCN(Cc1nc(-c3ccco3)no1)C2,45.1%
17,O=C(c1ccc(Cl)cc1)N1CCC2(C1)C(=O)Nc1ccccc12 (stereo not given),-18.8%
18,CN1CCCN(C(=O)NCCOc2ccc3c(c2)OCO3)CC1,33.3%
19,CCn1ccc(C(=O)N2CCCN(Cc3ccccc3F)CC2)cc1=O,73.4%
20,COc1c(CNCC(O)c2ccc(C)cc2)c(C(C)C)nn1C (stereo not given),-6.14%
21,Cc1cccc(CC(=O)N2CCOCC2c2c(C)n[nH]c2C)c1 (stereo not given),53.8%
22,COc1c(C(=O)N2CCOCC2)cnc2c1c(C)nn2C,2.59%

row,Structure (SMILES),INHIBITION
1,Cc1ccsc1C(=O)N1CCc2ncnc(NC(C)C)c2CC1,19.4%
2,O=C(C(CNCc1cccs1)c1ccccc1)N1CCOCC1 (stereo not given),5.85%
3,CC(C)N1CCC(CC(=O)N(C)C(C)c2cncs2)CC1 (stereo not given),-3.58%
4,CCNC(=O)NC1CCC(Oc2ccccc2C#N)CC1 (stereo not given),40.2%
5,CN1CCc2[nH]nc(C(=O)N3CCC4(CCCO4)CC3)c2C1,71.2%
6,COc1ccc(CC(=O)N2C[C@H]3CN(Cc4ccccn4)C[C@H]3C2)cc1,18.6%
7,Cc1cccc(-c2ccc(C(=O)NCC3CCCOC3)c(=O)[nH]2)c1 (stereo not given),-24.2%
8,CCC(CO)N(Cc1ccccn1)Cc1c[nH]nc1-c1ccc(F)cc1 (stereo not given),78.9%
9,CCOc1ncccc1NC(=O)N1CCC(CN2CCOCC2)CC1,31.65%
10,Cc1ccc(C(C)(C)CNC(=O)NC(C)Cn2cncn2)cc1 (stereo not given),61.1%
11,CCOC(=O)N1CCC2(CC1)N=C(CCC(C)C)NC2=O,-65%
12,Cc1nccn1CCC1CCCCN1Cc1cnc(N(C)C)nc1 (stereo not given),33.3%
13,O=C(c1ccncc1)N1C[C@@H]2CCN(c3cccnc3)C[C@@H]2C1,47.4%
14,COCCN1C(=O)[C@@H]2CC[C@H]1CN(C(=O)CCc1n[nH]c(C)c1C)C2,34.9%
15,Cc1ccccc1C(=O)NCc1ccc(N2CCNC(=O)C2)cc1,15.1%
16,Cc1cc(C)n(CC2CCN(CC(O)CN3CCOCC3)CC2)n1 (stereo not given),-5.22%
17,CCC(=O)N1CCC(Cc2cc(Nc3ncccn3)ncn2)CC1,49.6%
18,COCc1cc(CN(C)C(=O)CCC(=O)Nc2cc(C)ccc2F)n[nH]1,34.4%
19,CC(Oc1cccc(Cl)c1)C(=O)Nc1cnn(CC(=O)NC2CC2)c1 (stereo not given),10.7%
20,COCCO[C@H]1CCN(c2cc(OC)ncn2)[C@H]1Cc1cnn(C)c1,76.2%
21,NC(=O)c1ccnc(N2CCCC(CO)(Cc3ccccc3)C2)c1 (stereo not given),10.1%
22,Cc1cnn(C2CN(c3ccccc3S(=O)(=O)C(F)(F)F)C2)c1,89.4%

row,Structure (SMILES),INHIBITION
1,COc1cccc(OCC(=O)N2CCOc3ccncc32)c1,-28.9%
2,COc1ccccc1CN(CCCn1ccnc1)CC1CCOC1 (stereo not given),43.4%
3,CC(C)c1n[nH]c(C2CN(C(=O)CCn3ccccc3=O)CCO2)n1 (stereo not given),5.97%
4,Cc1nc2ccccn2c1CN1C[C@@H](CN(C)C)[C@@H](CO)C1,45.3%
5,COc1c(CNC(c2ccccc2)c2ccc(F)cc2)c(C)nn1C (stereo not given),35.4%
6,CN1CCN(C(=O)c2cc3sccc3n2Cc2ccccc2Cl)CC1,11.7%
7,Cn1cnc2c1CCN(Cc1csc(-c3ccco3)n1)C2,5.8%
8,Cc1ccc(CN2C[C@@H]3CN(C(=O)c4cccn4C)C[C@@H]3C2)cc1,8.74%
9,CC(=O)NC1CCN(c2cc(C3CCNCC3)ccn2)CC1,20.2%
10,CN1CCN(C(=O)c2cc(-c3cnc(N4CCCC4)nc3)cn2C)CC1,-2.17%
11,CCS(=O)(=O)c1ccccc1N1CCC(NC(C)=O)CC1,6%
12,Cc1nc(CN2CCO[C@H]3[C@H](OCC(=O)N(C)C)CC[C@@H]32)cs1,10.6%
13,CC(C)c1cc(C(=O)NCC2(C(N)=O)CCOCC2)nn1C(C)(C)C,62.4%
14,Cc1cc(CN2C[C@@H]3CCCO[C@@H]3[C@H](N(C)C(C)C)C2)no1,71.6%
15,COc1cccc(-c2nc3c([nH]2)CC(C)(C)CNC3=O)c1OC,30.7%
16,CCN(CC)S(=O)(=O)CC(=O)N1CCc2ccc(C)cc21,57.5%
17,O=C(c1ccco1)N1CCN2C[C@H](OCc3cccnc3)C[C@H]2C1,12.4%
18,CN(C)c1ccc(C(=O)N2CCCC(n3cccn3)C2)nn1 (stereo not given),3.15%
19,Cc1nc(C2CCCN2C(=O)c2ccccc2)ncc1C(N)=O (stereo not given),40.4%
20,O=C(N1CCOCC(O)C1)C1(c2ccc(Cl)cc2)CCC1 (stereo not given),0.0996%
21,c1ccc(-c2cnc(CN(Cc3cccnc3)CC3CCCO3)o2)cc1 (stereo not given),-5.26%
22,CC(C)n1nc2c(cc1=O)CN(c1ncnc3sccc13)CC2,88.5%

row,Structure (SMILES),INHIBITION
1,Cc1nnc2n1CCN(Cc1nc3c(F)cccc3[nH]1)C2,-43.5%
2,Cc1nn(CCC(=O)NC2CCS(=O)(=O)C2)c(C)c1Br (stereo not given),-8%
3,COc1cccc(C(=O)N2CCN(CC(O)c3ccccc3)CC2)c1 (stereo not given),32.2%
4,N#Cc1ncn(CCS(=O)(=O)c2ccc(Cl)cc2)n1,54.3%
5,CCCOc1cccc(-c2nc3c([nH]2)CCNC3)c1,13.7%
6,O=S1(=O)CCC(S(=O)(=O)c2cccc(S(=O)(=O)N3CCCC3)c2)C1 (stereo not given),36.3%
7,CCCN(Cc1nc2ccccc2[nH]1)Cc1ccccc1OC,82.3%
8,COCc1ncn2c1CN(C(=O)c1ccc[nH]1)CC2,-20.1%
9,CC(NC(=O)c1ccoc1)c1ccc2c(c1)CCC(=O)N2 (stereo not given),-6.14%
10,CC(C(=O)NCc1ccnc(OCC(F)(F)F)c1)n1cncn1 (stereo not given),-18.2%
11,Cc1cccc(OCCC(=O)N2CCCN(CC(N)=O)CC2)c1C,55.9%
12,COCc1noc(Cc2cc(Cl)c3c(c2)OCCCO3)n1,-69.2%
13,O=C(C1CCCc2[nH]ncc21)N1CCCC1 (stereo not given),17.4%
14,c1ccc(Oc2nccc3occc23)c(CN2CCCCC2)c1,48.8%
15,NC(=O)c1cc2c(nc1CCOCc1ccccc1)CCC2,20.3%
16,Cc1nc(C(=O)N2CCCC(c3nc(C(C)C)cs3)C2)c[nH]1 (stereo not given),8.12%
17,Cc1ccc2c(c1)c(CNC(=O)C1CC(=O)N(CCN(C)C)C1)nn2C (stereo not given),82.4%
18,Cc1cnn(Cc2ccc(NC(=O)N3CCCCC3CO)cc2)c1 (stereo not given),-0.378%
19,CN1CCN(Cc2cccnc2)C2(CCN(Cc3ccccn3)C2)C1=O (stereo not given),-16%
20,O=C(O)[C@@H]1CN(C(=O)CSCC2CC2)C[C@H]1c1ccccn1,-87%
21,CCS(=O)(=O)Nc1ccn(Cc2c(F)cccc2Cl)n1,-39.5%
22,Cc1cccc2c1cnn2CCC(=O)NCc1csc(C2CC2)n1,23.6%
